The supplement of paper PMC10849652
The full data set covers some 7,900 targets. This sample favours those with a hit. About 0.6% of all pairs of compound and target were hits.

What was measured:
Assay in all cases: log2 fold change, soluble protein after heating vs DMSO (PISA); higher = thermal stabilisation; K562 cells, 10 uM, 30 min; active = over 0.2 and 3.5 SD of the protein, either way, in both replicates (recomputed)
sotrastaurin = compound: CN1CCN(c2nc(C3=C(c4c[nH]c5ccccc45)C(=O)NC3=O)c3ccccc3n2)CC1 [sotrastaurin]
How it was run: (§1)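 K562 cells at 2×10^6 cells/mL were given 10 μM compound for 30 min. Aliquots then went through 3 min of heating across 48°C-58°C, were pooled, and were extracted in PBS with 0.5% NP-40 at 4°C, and the supernatant after 21,000xg for 90 min was quantified by TMTpro 16plex LC-MS/MS with channel sums equalised. Thermal stability relative to control samples, from duplicates, is given as log2 fold change.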

[1] = compound: CNC(=O)C1=CC=CC=C1NC2=NC(=NC=C2Cl)NC3=C(C=C(C=C3)N4CCOCC4)OC
How it was run: as §1

defactinib = compound: CNC(=O)c1ccc(Nc2ncc(C(F)(F)F)c(NCc3nccnc3N(C)S(C)(=O)=O)n2)cc1 [defactinib]
How it was run: as §1

[2] = compound: COC(=O)[C@H](CCSC)NC(=O)C1=C(C=C(C=C1)NC[C@H](CS)N)C2=CC=CC=C2
How it was run: as §1

[3] = compound: COC1=CC=C(C=C1)CN2C=CC3=C2C=C(C=C3)C(=O)NO
How it was run: as §1

filanesib = compound: CON(C)C(=O)N1N=C(c2cc(F)ccc2F)S[C@@]1(CCCN)c1ccccc1 [filanesib]
How it was run: as §1

alisertib = compound: COc1cc(Nc2ncc3c(n2)-c2ccc(Cl)cc2C(c2c(F)cccc2OC)=NC3)ccc1C(=O)O [alisertib]
How it was run: as §1

gefitinib = compound: COc1cc2ncnc(Nc3ccc(F)c(Cl)c3)c2cc1OCCCN1CCOCC1 [gefitinib]
How it was run: as §1

[4] = compound: COc1cccc2cc(-c3nc([C@H]4CC[C@H](C(=O)O)CC4)n4ncnc(N)c34)[nH]c12
How it was run: as §1

pictilisib = compound: CS(=O)(=O)N1CCN(Cc2cc3nc(-c4cccc5[nH]ncc45)nc(N4CCOCC4)c3s2)CC1 [pictilisib]
How it was run: as §1

[5] = compound: COc1cc2nc(-c3cc(F)ccc3O)nc(N[C@@H]3CNC[C@H]3C(C)(C)O)c2cc1OC
How it was run: as §1

lapatinib = compound: CS(=O)(=O)CCNCc1ccc(-c2ccc3ncnc(Nc4ccc(OCc5cccc(F)c5)c(Cl)c4)c3c2)o1 [lapatinib]
How it was run: as §1

saracatinib = compound: CN1CCN(CCOc2cc(OC3CCOCC3)c3c(Nc4c(Cl)ccc5c4OCO5)ncnc3c2)CC1 [saracatinib]
How it was run: as §1

Tubastatin A = compound: CN1CCc2c(c3ccccc3n2Cc2ccc(C(=O)NO)cc2)C1 [Tubastatin A]
How it was run: as §1

rucaparib = compound: CNCc1ccc(-c2[nH]c3cc(F)cc4c3c2CCNC4=O)cc1 [rucaparib]
How it was run: as §1

[6] = compound: CNc1nc(-c2ccc3c(N)n[nH]c3c2)cc(N2C[C@@H](C(=O)NC3CCCCC3)CC[C@H]2C)n1
How it was run: as §1

encorafenib = compound: COC(=O)N[C@@H](C)CNc1nccc(-c2cn(C(C)C)nc2-c2cc(Cl)cc(NS(C)(=O)=O)c2F)n1 [encorafenib]
How it was run: as §1

alvocidib = compound: CN1CC[C@H](c2c(O)cc(O)c3c(=O)cc(-c4ccccc4Cl)oc23)[C@H](O)C1 [alvocidib]
How it was run: as §1

zotarolimus = compound: CO[C@H]1C[C@@H]2CC[C@@H](C)[C@@](O)(O2)C(=O)C(=O)N2CCCC[C@H]2C(=O)O[C@H]([C@H](C)C[C@@H]2CC[C@H](n3cnnn3)[C@H](OC)C2)CC(=O)[C@H](C)/C=C(\C)[C@@H](O)[C@@H](OC)C(=O)[C@H](C)C[C@H](C)/C=C/C=C/C=C/1C [zotarolimus]
How it was run: as §1

idasanutlin = compound: COc1cc(C(=O)O)ccc1NC(=O)[C@@H]1N[C@@H](CC(C)(C)C)[C@](C#N)(c2ccc(Cl)cc2F)[C@H]1c1cccc(Cl)c1F [idasanutlin]
How it was run: as §1

Measured: log2 fold change

GOLGA6B (UniProt A6NDN3)
Sequence of UniProt A6NDN3 (A6NDN3 whole entry, looked up): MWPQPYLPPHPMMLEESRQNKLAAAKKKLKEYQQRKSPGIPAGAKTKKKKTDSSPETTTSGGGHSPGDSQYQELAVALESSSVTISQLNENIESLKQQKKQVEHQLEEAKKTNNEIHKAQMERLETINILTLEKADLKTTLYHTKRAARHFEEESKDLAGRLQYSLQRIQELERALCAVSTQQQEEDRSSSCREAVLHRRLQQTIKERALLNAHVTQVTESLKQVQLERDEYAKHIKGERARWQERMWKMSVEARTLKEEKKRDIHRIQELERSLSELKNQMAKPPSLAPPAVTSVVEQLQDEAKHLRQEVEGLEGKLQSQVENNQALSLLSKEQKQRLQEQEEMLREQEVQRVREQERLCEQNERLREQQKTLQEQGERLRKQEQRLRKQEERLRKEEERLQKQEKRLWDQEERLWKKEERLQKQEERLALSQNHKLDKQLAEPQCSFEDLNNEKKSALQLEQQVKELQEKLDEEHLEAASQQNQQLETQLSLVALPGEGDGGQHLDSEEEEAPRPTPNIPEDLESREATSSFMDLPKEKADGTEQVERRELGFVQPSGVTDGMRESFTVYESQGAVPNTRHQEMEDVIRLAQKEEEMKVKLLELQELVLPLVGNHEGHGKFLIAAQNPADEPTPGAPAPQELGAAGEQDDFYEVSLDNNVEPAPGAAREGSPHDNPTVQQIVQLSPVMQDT
inactive: sotrastaurin 0.068 | [1] -0.066 | defactinib -0.211 | [2] -0.475 | [3] 0.088 | filanesib -0.115 | alisertib -0.092 | gefitinib 0.012 | [4] 0.102 | pictilisib 0.144

FUNDC1 (UniProt Q8IVP5)
Sequence of UniProt Q8IVP5 (Q8IVP5 whole entry, looked up): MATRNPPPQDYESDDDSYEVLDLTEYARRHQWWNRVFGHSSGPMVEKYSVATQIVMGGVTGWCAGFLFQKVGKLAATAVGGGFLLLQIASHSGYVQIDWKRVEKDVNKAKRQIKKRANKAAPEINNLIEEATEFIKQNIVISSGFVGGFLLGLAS
inactive: sotrastaurin 0.049 | filanesib -0.193 | alisertib 0.011 | [5] -0.138 | [4] 0.172 | lapatinib 0.101

FGG (UniProt P02679)
Sequence of UniProt P02679 (P02679 whole entry, looked up): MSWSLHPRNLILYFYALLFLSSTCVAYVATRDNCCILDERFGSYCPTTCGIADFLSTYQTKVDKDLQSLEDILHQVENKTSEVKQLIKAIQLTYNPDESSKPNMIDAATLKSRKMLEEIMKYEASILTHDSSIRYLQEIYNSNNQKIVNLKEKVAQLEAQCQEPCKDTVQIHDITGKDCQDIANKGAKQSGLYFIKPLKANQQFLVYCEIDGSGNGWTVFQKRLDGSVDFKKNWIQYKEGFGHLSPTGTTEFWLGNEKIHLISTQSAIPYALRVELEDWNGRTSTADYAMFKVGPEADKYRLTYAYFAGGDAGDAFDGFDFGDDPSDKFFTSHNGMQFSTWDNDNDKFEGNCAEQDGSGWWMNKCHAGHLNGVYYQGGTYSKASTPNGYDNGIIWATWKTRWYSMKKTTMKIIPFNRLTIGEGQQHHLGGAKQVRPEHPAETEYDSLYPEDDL
inactive: [5] -0.068 | lapatinib -0.001 | pictilisib -0.367

FCF1 (UniProt Q9Y324)
Sequence of UniProt Q9Y324 (Q9Y324 whole entry, looked up): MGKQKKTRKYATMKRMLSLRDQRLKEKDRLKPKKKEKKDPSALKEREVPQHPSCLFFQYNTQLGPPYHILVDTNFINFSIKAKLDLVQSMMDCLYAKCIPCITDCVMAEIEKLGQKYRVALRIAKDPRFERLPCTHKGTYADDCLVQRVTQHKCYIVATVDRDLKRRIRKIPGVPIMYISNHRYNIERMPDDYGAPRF
inactive: saracatinib -0.111 | sotrastaurin -0.116 | Tubastatin A 0.07 | defactinib 0.26 | rucaparib 0.187 | [6] 0.2 | encorafenib 0.121 | [2] -0.044 | [3] -0.026 | filanesib 0.405 | alisertib -0.272 | [5] 0.1 | [4] -0.299 | lapatinib 0.157 | pictilisib -0.262

GID4 (UniProt Q8IVV7)
Sequence of UniProt Q8IVV7 (Q8IVV7 whole entry, looked up): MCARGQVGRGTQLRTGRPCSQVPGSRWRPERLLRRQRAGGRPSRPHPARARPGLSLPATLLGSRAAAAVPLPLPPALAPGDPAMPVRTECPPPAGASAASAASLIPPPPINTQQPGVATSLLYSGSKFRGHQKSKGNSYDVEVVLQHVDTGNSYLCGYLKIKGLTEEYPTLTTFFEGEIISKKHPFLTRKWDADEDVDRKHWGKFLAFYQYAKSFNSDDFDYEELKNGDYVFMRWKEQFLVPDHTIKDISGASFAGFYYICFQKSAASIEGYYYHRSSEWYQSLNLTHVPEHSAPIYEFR
inactive: saracatinib 0.04 | sotrastaurin -0.091 | alvocidib -0.006 | Tubastatin A 0.015 | [1] -0.038 | defactinib 0.032 | rucaparib 0.032 | [6] -0.079 | encorafenib -0.072 | [2] 0.139 | filanesib -0.089 | zotarolimus 0.013 | idasanutlin -0.023 | alisertib -0.074 | [5] 0.097 | gefitinib -0.067 | [4] 0.01 | lapatinib -0.14 | pictilisib 0.024

GSTT1 (UniProt P30711)
Sequence of UniProt P30711 (P30711 whole entry, looked up): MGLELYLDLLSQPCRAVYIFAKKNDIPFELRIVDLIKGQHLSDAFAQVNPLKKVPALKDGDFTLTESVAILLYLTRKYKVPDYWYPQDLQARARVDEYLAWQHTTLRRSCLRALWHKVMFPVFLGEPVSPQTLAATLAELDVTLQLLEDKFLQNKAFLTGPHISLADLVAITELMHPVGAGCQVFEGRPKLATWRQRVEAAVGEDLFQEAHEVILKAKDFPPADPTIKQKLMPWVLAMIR
inactive: saracatinib -0.011 | alvocidib -0.023 | Tubastatin A 0.015 | [1] -0.029 | defactinib -0.027 | rucaparib 0.028 | [6] 0 | encorafenib 0.023 | [2] -0.062 | [3] 0.014 | zotarolimus 0.07 | idasanutlin 0 | alisertib -0.118 | [5] -0.015 | gefitinib 0.023 | [4] 0.029 | lapatinib 0.003 | pictilisib 0.027

FAT2 (UniProt Q9NYQ8)
inactive: saracatinib -0.243 | alvocidib 0.083 | Tubastatin A 0.144 | [1] -0.206 | defactinib 0.011 | rucaparib -0.007 | [6] 0.021 | encorafenib 0.094 | [2] 0.001 | [3] 0.247 | zotarolimus 0.104 | alisertib 0.208 | [5] 0.031 | [4] -0.024 | lapatinib -0.089 | pictilisib -0.497

ICMT (UniProt O60725)
Sequence of UniProt O60725 (O60725 whole entry, looked up): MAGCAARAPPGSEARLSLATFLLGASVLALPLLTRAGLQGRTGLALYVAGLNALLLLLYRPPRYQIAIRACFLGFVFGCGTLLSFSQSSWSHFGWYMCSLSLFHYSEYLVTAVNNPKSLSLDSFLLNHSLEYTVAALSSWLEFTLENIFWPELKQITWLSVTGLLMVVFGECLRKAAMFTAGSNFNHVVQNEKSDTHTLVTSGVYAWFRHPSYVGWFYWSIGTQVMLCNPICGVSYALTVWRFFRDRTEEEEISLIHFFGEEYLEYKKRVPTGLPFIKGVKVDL
inactive: saracatinib -0.105 | sotrastaurin 0.025 | Tubastatin A -0.065 | [1] 0.061 | defactinib -0.034 | rucaparib 0.037 | [6] 0.235 | encorafenib -0.144 | [2] 0.062 | [3] -0.083 | filanesib -0.189 | idasanutlin -0.029 | alisertib -0.046 | [5] -0.112 | gefitinib 0.154 | [4] 0.085 | lapatinib 0.206

HDAC7 isoform 5 (UniProt Q8WUI4)
Sequence of UniProt Q8WUI4 (Q8WUI4 whole entry, looked up): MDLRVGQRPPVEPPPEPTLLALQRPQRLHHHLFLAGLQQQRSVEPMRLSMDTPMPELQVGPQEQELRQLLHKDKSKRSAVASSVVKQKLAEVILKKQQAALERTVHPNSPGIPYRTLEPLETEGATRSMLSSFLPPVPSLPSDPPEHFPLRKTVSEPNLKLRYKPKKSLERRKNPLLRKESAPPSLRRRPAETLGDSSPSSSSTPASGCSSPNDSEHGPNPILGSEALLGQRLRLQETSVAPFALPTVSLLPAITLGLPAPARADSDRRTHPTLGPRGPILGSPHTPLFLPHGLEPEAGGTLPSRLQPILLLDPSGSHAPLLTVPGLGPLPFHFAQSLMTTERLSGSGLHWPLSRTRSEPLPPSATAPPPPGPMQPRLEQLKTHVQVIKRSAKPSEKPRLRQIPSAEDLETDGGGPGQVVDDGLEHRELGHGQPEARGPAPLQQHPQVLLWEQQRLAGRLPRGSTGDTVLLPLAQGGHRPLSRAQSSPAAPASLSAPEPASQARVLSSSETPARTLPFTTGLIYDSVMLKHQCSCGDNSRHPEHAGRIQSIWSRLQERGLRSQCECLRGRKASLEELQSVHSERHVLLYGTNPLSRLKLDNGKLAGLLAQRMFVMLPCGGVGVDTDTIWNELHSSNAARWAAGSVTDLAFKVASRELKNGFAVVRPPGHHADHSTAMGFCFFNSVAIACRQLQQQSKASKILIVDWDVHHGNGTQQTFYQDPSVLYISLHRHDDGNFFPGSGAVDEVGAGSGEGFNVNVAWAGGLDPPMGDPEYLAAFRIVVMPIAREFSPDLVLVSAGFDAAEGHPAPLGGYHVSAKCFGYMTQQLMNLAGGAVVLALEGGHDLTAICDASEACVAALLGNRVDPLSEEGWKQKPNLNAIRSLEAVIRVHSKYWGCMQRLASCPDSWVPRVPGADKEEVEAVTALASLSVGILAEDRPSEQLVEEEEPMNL
inactive: saracatinib -0.04 | sotrastaurin -0.048 | alvocidib -0.185 | [1] -0.2 | defactinib -0.011 | rucaparib -0.033 | [6] 0 | encorafenib -0.016 | [2] 0.012 | filanesib 0.121 | zotarolimus 0.054 | idasanutlin 0.024 | alisertib -0.075 | [5] 0.075 | gefitinib -0.015 | [4] 0.046 | lapatinib 0.071 | pictilisib -0.004

FMR1 (UniProt Q06787)
inactive: sotrastaurin -0.105 | alvocidib 0.046 | [1] 0.006 | rucaparib 0.19 | encorafenib 0.04 | [3] -0.3 | filanesib 0.219 | zotarolimus 0.005 | alisertib -0.023 | [5] 0.286 | [4] 0.322 | lapatinib -0.027 | pictilisib 0.036
